Assay results taken from PubChem BioAssay (EPA / NIEHS).
Where “and” joins values, the source holds several entries; their conditions need not be identical. Equal values may be shown once. Some compounds were tested as several samples or in several runs, with calls that do not always agree. Calls of active or inactive are those of the source. The calls were made as follows: active = hit-call score of the fitted dose curve at least 0.9, where 1 is the maximum; inactive = score below 0.9.

What was measured:
[1] = target: Transcription factor E2F1 (Homo sapiens) (UniProt Q01094); assay: ATG_E2F_CIS: Attagene CIS-FACTORIAL HepG2 Assay for human E2F Transcription Factor 1 (AID 2282935); conditions: HepG2 Attagene cis-reporter, E2F reporter RNA transcripts; actives raise or lower the signal
Summary of the method: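 In this cis-factorial format, endogenous factor activity drives transfected reporters in HepG2; transcripts collected at 24 h are quantified by fluorescence after RT-PCR and capillary separation.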

[2] = ATG_E_Box_CIS: Attagene CIS-FACTORIAL HepG2 Assay for human Enhancer Box (E-box) (AID 2282936); conditions: HepG2 E-box cis-reporter transcription, actives raise or lower the signal
Summary of the method: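 Measured 24 h post-dosing in HepG2 cells transfected with multiple cis-regulated reporter units, signal being reporter mRNA induction detected by fluorescent RT-PCR with capillary electrophoresis; gain or loss fitted against DMSO.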

[3] = ATG_M_61_CIS: Attagene CIS-FACTORIAL HepG2 Assay for M61 Transcription Factor (Internal Marker) (AID 2282937); conditions: HepG2 Attagene CIS-FACTORIAL M61 internal marker reporter; actives raise or lower the signal
Summary of the method: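 Readout: fluorescent reporter mRNA fragments resolved by capillary electrophoresis after RT-PCR. Transiently transfected human HepG2 cells carried MRTU constructs reporting endogenous TF activity; 24 h chemical exposure; gain or loss of signal fitted relative to DMSO.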

[4] = ATG_EGR_CIS: Attagene CIS-FACTORIAL HepG2 Assay for human Early Growth Response 1 (EGR1) (AID 2282938); conditions: HepG2 Attagene CIS-FACTORIAL EGR reporter mRNA; actives raise or lower the signal
Summary of the method: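 Read-out: fluorescent reporter-mRNA fragments resolved by capillary electrophoresis after RT-PCR, 24 h post-dose in transiently transfected HepG2. Endogenous transcription-factor activity reported via cis-element-regulated reporter units; gain or loss fitted relative to DMSO.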

[5] = ATG_ERE_CIS: Attagene CIS-FACTORIAL HepG2 Assay for Estrogen Response Element (ERE) (AID 2282940); conditions: HepG2 ERE cis-reporter, Attagene RNA transcript; actives raise or lower the signal
Summary of the method: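 Fluorescence of capillary-separated, FAM-labelled reporter cDNA fragments indicates reporter mRNA levels in HepG2 cells exposed to chemicals for 24 h. Transient transfection with cis-regulated units; data fitted in both directions against DMSO.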

[6] = ATG_Ets_CIS: Attagene CIS-FACTORIAL HepG2 Assay for human Erythroblast Transformation Specific (ETS) (AID 2282941); conditions: HepG2 ETS cis-reporter transcription, actives raise or lower the signal
Summary of the method: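 Endogenous transcription factor activity read as reporter mRNA via RT-PCR and capillary electrophoresis, with gain or loss fitted bidirectionally against DMSO. Human HepG2 liver cells, transiently transfected CIS reporter constructs, 24 h exposure.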

[7] = ATG_FoxO_CIS: Attagene CIS-FACTORIAL HepG2 Assay for human Forkhead box O (FoxO) (AID 2282943); conditions: HepG2 Attagene cis-reporter, FoxO element, mRNA; actives raise or lower the signal
Summary of the method: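 24 h chemical exposure, HepG2 with transient cis-MRTU transfection. RNA extraction, oligo(dT) RT, reporter-specific PCR, primer-extension labelling, HpaI digestion, CE fragment analysis; bidirectional fit, DMSO baseline.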

[8] = ATG_GATA_CIS: Attagene CIS-FACTORIAL HepG2 Assay for human GATA Binding Protein (AID 2282944); conditions: HepG2 GATA cis-element reporter, Attagene multiplex mRNA; actives raise or lower the signal
Summary of the method: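 After transfecting HepG2 cells with multiple cis-regulated reporter units, chemicals are dosed for 24 h; isolated RNA undergoes RT-PCR and fluorescent labeling before capillary electrophoresis, with activity expressed against DMSO.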

[9] = ATG_GLI_CIS: Attagene CIS-FACTORIAL HepG2 Assay for human Zinc Finger Protein GLI1 (AID 2282945); conditions: HepG2, Attagene cis-factorial reporter mRNA, GLI element; actives raise or lower the signal
Summary of the method: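 HepG2 cells transiently transfected with cis-promoter multiplexed reporter units report endogenous transcription factor activity. After 24 h chemical exposure, reporter mRNA was quantified by RT-PCR, 6-FAM labelling, HpaI digestion and capillary electrophoresis, with bidirectional fitting against DMSO.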

[10] = target: Bile acid receptor (Homo sapiens) (UniProt Q96RI1); assay: ATG_IR1_CIS: Attagene CIS-FACTORIAL HepG2 Assay for human Nuclear Receptor Subfamily 1 Group H Member 4 (NR1H4), IR1 submotif (AID 2282946); conditions: IR1 reporter transcription, actives raise or lower the signal
Summary of the method: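 Readout: reporter transcript levels by RT-PCR with fluorescent capillary electrophoresis, from HepG2 cells transiently transfected with multiplexed cis-regulated reporters and dosed 24 h. Gain- or loss-of-signal fitted versus DMSO negative control.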

[11] = ATG_GRE_CIS: Attagene CIS-FACTORIAL HepG2 Assay for human Glucocorticoid Response Elements (GRE) (AID 2282947); conditions: HepG2 GRE cis-reporter, Attagene multiplex mRNA; actives raise or lower the signal
Summary of the method: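 HepG2, transient cis-reporter transfection, 24 h. Reporter mRNA: RT-PCR then CE, fluorescence. Fit both directions vs DMSO.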

[12] = ATG_M_06_CIS: Attagene CIS-FACTORIAL HepG2 Assay for M06 Transcription Factor (Internal Marker) (AID 2282950); conditions: HepG2 Attagene CIS-FACTORIAL M06 internal marker reporter; actives raise or lower the signal
Summary of the method: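 HepG2 liver cells, 24 h exposure. Reporter transcripts from transfected cis-element constructs quantified by RT-PCR/capillary electrophoresis fluorescence. Bidirectional curve fit against DMSO.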

[13] = target: Hypoxia-inducible factor 1-alpha (Homo sapiens) (UniProt Q16665); assay: ATG_HIF1a_CIS: Attagene CIS-FACTORIAL HepG2 Assay for human Hypoxia Inducible Factor 1 (HIF1A) (AID 2282951); conditions: HepG2 Attagene cis-factorial HIF1a reporter transcription; actives raise or lower the signal
Summary of the method: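 RT-PCR/capillary electrophoresis fluorescence readout of reporter transcripts from endogenous-TF-driven cis elements in transfected HepG2 cells, 24 h exposure; activity fitted in both directions against DMSO controls.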

[14] = target: Hepatocyte nuclear factor 6 (Homo sapiens) (UniProt Q9UBC0); assay: ATG_HNF6_CIS: Attagene CIS-FACTORIAL HepG2 Assay for human Hepatocyte Nuclear Factor 6 (HNF6) (AID 2282952); conditions: HepG2 Attagene cis-factorial HNF6 reporter transcription; actives raise or lower the signal
Summary of the method: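 First, HepG2 cells were transfected with the multiplexed cis reporter library and dosed with chemical for 24 h. Next, RNA was reverse-transcribed, PCR-amplified and fluorescently labelled. Finally, HpaI-digested fragments were read by capillary electrophoresis.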

[15] = target: Heat shock factor protein 1 (Homo sapiens) (UniProt Q00613); assay: ATG_HSE_CIS: Attagene CIS-FACTORIAL HepG2 Assay for human Heat Shock Transcription Factor 1 (HSE) (AID 2282953); conditions: HepG2 HSE cis-reporter, Attagene RNA transcription; actives raise or lower the signal
Summary of the method: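 Endogenous transcription factor activity captured via cis-promoter reporter units transfected into HepG2; treatment lasted 24 h. Fluorescence intensity of reporter fragments analysed with bidirectional curve fitting, DMSO baseline.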

[16] = ATG_MRE_CIS: Attagene CIS-FACTORIAL HepG2 Assay for human Metal Responsive Element (MRE) (AID 2282954); conditions: HepG2 MRE cis-reporter transcription, Attagene multiplex; actives raise or lower the signal
Summary of the method: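 Readout: capillary electrophoresis of 6-FAM-labelled, HpaI-digested RT-PCR reporter products. System: HepG2 cells carrying transient multiplexed cis reporters, dosed 24 h. Analysis: bidirectional fit, DMSO baseline.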

[17] = target: Hepatocyte nuclear factor 3-beta (Homo sapiens) (UniProt Q9Y261); assay: ATG_FoxA2_CIS: Attagene CIS-FACTORIAL HepG2 Assay for human Forkhead box A2 (FOXA2) (AID 2282942); conditions: HepG2 cis-reporter transcription factor activity, 24 h; actives raise or lower the signal
Summary of the method: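 Readout: fluorescent reporter transcripts resolved by capillary electrophoresis after RT-PCR. Transiently transfected HepG2, 24 h compound exposure, endogenous TF activity at cis promoter elements. Gain or loss of signal fitted relative to DMSO.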

[18] = ATG_ISRE_CIS: Attagene CIS-FACTORIAL HepG2 Assay for human Interferon Regulatory Factor 1 (IRF1) binding to an Interferon-Stimulated Response Element (ISRE) (AID 2282948); conditions: HepG2 ISRE cis-reporter (Attagene), mRNA transcription readout; actives raise or lower the signal
Summary of the method: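 Endogenous transcription factor activity read as reporter transcript abundance via RT-PCR and capillary electrophoresis. HepG2 cells transiently transfected, 24 h chemical exposure. Gain or loss fitted against DMSO baseline.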

[19] = ATG_M_32_CIS: Attagene CIS-FACTORIAL HepG2 Assay for M32 Transcription Factor (Internal Marker) (AID 2282949); conditions: HepG2 Attagene cis-factorial M32 reporter, mRNA; actives raise or lower the signal;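 also: background control marker of the multiplexed CIS panel rather than a real target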
Summary of the method: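 Transient MRTU transfection of HepG2; 24 h compound treatment; TriZol RNA, oligo(dT) RT, reporter PCR, 6-FAM primer extension, HpaI cut, CE. Gain/loss of signal vs DMSO.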

Measured: AC50

Sequence of Hepatocyte nuclear factor 6 (Homo sapiens) (Q9UBC0 whole entry, looked up, the tested form may be a part): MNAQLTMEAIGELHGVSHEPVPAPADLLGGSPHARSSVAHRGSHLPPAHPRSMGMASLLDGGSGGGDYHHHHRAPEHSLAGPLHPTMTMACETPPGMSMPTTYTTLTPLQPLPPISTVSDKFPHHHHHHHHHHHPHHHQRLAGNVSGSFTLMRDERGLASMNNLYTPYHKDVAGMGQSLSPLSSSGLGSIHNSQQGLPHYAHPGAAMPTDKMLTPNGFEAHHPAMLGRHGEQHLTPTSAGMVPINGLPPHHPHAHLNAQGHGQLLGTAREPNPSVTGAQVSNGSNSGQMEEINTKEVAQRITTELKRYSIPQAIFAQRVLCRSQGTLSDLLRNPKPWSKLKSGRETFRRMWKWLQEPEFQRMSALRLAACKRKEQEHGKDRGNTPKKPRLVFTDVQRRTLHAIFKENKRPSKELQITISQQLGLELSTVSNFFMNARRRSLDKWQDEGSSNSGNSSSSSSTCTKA
Sequence of Hepatocyte nuclear factor 3-beta (Homo sapiens) (Q9Y261 whole entry, looked up): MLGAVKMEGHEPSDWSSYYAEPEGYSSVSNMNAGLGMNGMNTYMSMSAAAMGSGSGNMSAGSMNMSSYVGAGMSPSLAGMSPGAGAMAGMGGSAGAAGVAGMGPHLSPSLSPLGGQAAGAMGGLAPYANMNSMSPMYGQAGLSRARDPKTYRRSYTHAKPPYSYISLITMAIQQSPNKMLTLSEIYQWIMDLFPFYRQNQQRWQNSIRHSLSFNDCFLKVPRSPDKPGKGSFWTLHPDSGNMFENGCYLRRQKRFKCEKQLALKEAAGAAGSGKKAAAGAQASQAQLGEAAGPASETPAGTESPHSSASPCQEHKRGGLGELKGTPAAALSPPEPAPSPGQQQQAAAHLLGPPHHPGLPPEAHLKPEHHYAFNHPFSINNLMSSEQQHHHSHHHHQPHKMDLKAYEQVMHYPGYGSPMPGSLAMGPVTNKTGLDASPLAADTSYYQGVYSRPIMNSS
Sequence of Heat shock factor protein 1 (Homo sapiens) (Q00613 whole entry, looked up, the tested form may be a part): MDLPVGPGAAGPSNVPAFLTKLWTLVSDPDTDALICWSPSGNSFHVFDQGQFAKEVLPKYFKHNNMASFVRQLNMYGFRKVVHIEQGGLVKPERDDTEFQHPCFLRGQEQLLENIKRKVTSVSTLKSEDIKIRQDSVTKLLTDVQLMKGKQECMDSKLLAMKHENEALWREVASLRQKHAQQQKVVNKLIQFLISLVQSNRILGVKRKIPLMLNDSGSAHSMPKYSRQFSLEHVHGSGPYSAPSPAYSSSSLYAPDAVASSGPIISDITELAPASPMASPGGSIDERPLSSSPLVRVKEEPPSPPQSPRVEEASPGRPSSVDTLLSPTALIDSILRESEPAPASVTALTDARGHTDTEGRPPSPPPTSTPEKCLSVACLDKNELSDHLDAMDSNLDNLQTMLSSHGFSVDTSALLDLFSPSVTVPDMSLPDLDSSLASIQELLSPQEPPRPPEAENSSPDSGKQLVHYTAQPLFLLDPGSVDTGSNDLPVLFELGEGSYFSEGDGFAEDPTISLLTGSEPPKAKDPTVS
Sequence of Transcription factor E2F1 (Homo sapiens) (Q01094 whole entry, looked up): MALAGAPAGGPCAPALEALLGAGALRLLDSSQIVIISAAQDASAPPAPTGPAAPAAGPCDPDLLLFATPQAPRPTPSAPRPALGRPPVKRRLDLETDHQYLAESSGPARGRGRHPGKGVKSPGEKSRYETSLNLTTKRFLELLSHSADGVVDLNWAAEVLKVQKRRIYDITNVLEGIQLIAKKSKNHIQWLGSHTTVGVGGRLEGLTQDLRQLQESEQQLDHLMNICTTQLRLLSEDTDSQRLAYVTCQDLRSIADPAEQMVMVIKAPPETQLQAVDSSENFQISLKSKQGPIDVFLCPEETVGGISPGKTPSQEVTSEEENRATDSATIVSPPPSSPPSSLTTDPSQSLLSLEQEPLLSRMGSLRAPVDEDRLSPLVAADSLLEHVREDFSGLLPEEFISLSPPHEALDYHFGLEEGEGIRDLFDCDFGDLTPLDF
Sequence of Hypoxia-inducible factor 1-alpha (Homo sapiens) (Q16665 whole entry, looked up): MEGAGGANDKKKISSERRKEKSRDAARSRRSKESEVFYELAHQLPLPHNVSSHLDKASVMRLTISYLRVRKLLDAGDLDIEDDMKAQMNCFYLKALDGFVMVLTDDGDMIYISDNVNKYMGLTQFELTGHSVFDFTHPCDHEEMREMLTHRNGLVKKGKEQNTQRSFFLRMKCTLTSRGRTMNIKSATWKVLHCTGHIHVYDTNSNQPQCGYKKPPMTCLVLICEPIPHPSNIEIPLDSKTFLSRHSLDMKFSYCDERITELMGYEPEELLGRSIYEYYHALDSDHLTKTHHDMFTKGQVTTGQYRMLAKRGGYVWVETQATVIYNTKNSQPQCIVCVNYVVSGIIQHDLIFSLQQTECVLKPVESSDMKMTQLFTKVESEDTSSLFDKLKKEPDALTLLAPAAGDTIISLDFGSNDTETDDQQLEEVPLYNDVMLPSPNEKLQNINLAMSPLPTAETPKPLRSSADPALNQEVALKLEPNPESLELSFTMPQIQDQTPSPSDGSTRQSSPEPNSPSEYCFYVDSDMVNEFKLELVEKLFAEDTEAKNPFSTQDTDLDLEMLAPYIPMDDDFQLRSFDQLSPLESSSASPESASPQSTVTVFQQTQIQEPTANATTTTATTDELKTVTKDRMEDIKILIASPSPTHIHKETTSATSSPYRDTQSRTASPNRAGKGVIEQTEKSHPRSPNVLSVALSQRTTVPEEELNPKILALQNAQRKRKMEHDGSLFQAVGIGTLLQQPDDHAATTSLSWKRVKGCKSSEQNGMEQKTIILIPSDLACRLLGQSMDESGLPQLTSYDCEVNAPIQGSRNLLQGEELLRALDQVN
Sequence of Bile acid receptor (Homo sapiens) (Q96RI1 whole entry, looked up): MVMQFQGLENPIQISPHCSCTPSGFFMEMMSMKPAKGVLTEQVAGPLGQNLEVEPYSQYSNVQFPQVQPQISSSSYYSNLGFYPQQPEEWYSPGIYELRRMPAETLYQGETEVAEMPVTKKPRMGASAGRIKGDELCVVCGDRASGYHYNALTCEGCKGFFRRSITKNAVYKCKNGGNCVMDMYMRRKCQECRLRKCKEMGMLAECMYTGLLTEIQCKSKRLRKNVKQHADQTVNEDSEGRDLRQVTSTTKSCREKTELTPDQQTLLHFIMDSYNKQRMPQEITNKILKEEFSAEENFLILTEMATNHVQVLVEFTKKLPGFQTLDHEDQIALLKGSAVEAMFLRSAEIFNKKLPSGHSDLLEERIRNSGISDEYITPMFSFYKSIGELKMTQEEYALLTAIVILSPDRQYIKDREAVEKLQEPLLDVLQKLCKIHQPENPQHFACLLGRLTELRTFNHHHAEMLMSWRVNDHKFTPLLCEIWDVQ

N#C[C@@H]1CC(F)(F)CN1C(=O)CNC1CC2CCC(C1)N2c1ncccn1 (stereo not given in full)
not listed: [17] | [18] | [19]
inactive: all other assays above

OC1CCC(C2CCCCC2)CC1 (stereo not given)
inactive: [1] | [2] | [3] | [4] | [6] | [17] | [7] | [8] | [9] | [18] | [19] | [12] | [13] | [14] | [15] | [16]
active: [5] 27 µM and 27.4 µM and 27.5 µM | [9] 70.6 µM | [18] 73.8 µM and 81.2 µM | [13] 100 µM | [14] 154 µM | [16] 121 µM and 128 µM

NC(=O)N1C(=O)C(C(=O)c2cc(Cl)cs2)c2cc(F)c(Cl)cc21 (stereo not given)
active: [13] 6.79 µM | [16] 14.9 µM
not listed: [10] | [11] | [17]
inactive: all other assays above

Oc1cccc(O)c1
not listed: [10] | [11] | [17] | [18]
inactive: all other assays above

CCCOc1sc(C(=O)N2CCC(c3cc(CN)ccc3F)CC2)c(C)c1Br
active: [5] 2.72 µM | [10] 1.12 µM | [13] 3.7 µM
not listed: [18] | [19]
inactive: all other assays above

NC(=O)N(O)[C@@H]1C=C[C@H](Oc2cccc(Oc3ccc(F)cc3)c2)C1
active: [4] 33 µM | [15] 52.8 µM | [16] 33 µM
not listed: [10] | [11] | [17] | [18] | [19]
inactive: all other assays above

C[C@@H]1C[C@H]2[C@@H]3CCC4=CC(=O)C=C[C@]4(C)[C@@]3(F)[C@@H](O)C[C@]2(C)[C@@]1(O)C(=O)COP(=O)(O)O
active: [11] 77.6 nM [middle of 4 runs]
not listed: [10] | [17] | [18] | [19]
inactive: all other assays above
